These results are taken from PubChem BioAssay (EPA / NIEHS).

SMILES strings stand for the structures. Inconclusive results are not listed. Active and inactive are the calls of the source. The calls were made as follows, unless noted: active = hit-call score of the fitted dose curve at least 0.9, where 1 is the maximum; inactive = score below 0.9.

In assay [1] the target is Paired box protein Pax-6 (Homo sapiens) (UniProt P26367). As to the kind of experiment: ATG_Pax6_CIS: Attagene CIS-FACTORIAL HepG2 Assay for human Paired Box 6 (PAX6) (AID 2282956). Particulars: HepG2 CIS-FACTORIAL PAX6 reporter transcription, RNA readout; actives raise or lower the signal. The method, boiled down:
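Transient MRTU transfection of HepG2 → compound exposure 24 h → TriZol RNA, oligo(dT) RT → PCR, 6-FAM primer extension, HpaI cut → capillary electrophoresis; activity fitted both directions against DMSO.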

A short description of assay [2]: ATG_PXRE_CIS: Attagene CIS-FACTORIAL HepG2 Assay for human Pregnane X Receptor Element (PXRE) (AID 2282957). Particulars: HepG2 Attagene CIS-FACTORIAL PXRE reporter, mRNA; actives raise or lower the signal. Summed up:
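Cells: HepG2, transiently transfected reporter units under cis promoter control. Exposure: 24 h. Detection: reporter mRNA via RT-PCR/CE fluorescence; bidirectional fitting, DMSO-referenced.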

Assay [3] in a line: ATG_PPRE_CIS: Attagene CIS-FACTORIAL HepG2 Assay for human Peroxisome Proliferator-activated Response Element (PPRE) (AID 2282958). To be noted: HepG2 PPRE cis-element reporter, Attagene transcription factor profiling; actives raise or lower the signal. Summed up:
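Cells are first transfected transiently with the multiplexed reporter library, then dosed for 24 h. Total RNA is reverse-transcribed, amplified, fluorescently end-labeled and HpaI-cut before capillary electrophoresis; activity is fitted bidirectionally against DMSO controls.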

Assay [4] can be described thus: ATG_RORE_CIS: Attagene CIS-FACTORIAL HepG2 Assay for human RAR-related Orphan Receptor Element (RORE) (AID 2282959). Particulars: HepG2 Attagene cis-factorial RORE reporter, mRNA; actives raise or lower the signal. The method, boiled down: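 Cells were HepG2 carrying transfected cis-regulated reporter constructs, dosed for 24 hours. Total RNA was reverse-transcribed and reporter cDNA amplified, fluorescently labeled and sized by capillary electrophoresis. Activity was fitted bidirectionally relative to DMSO.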

Assay [5] in a line: ATG_Sox_CIS: Attagene CIS-FACTORIAL HepG2 Assay for human SRY-box transcription factor (SOX) (AID 2282960). To be noted: HepG2 Attagene cis-factorial SOX reporter, mRNA; actives raise or lower the signal. The method, boiled down:
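Transient MRTU transfection of HepG2; 24 h compound incubation; TriZol RNA, oligo(dT) RT, PCR, 6-FAM primer extension, HpaI cut, CE. Bidirectional fit, DMSO = baseline.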

Assay [6] can be described thus: ATG_SREBP_CIS: Attagene CIS-FACTORIAL HepG2 Assay for human Sterol Regulatory Element Binding (SREBP) (AID 2282962). Particulars: HepG2 Attagene cis-factorial SREBP reporter, mRNA; actives raise or lower the signal. Summed up: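 Transfected HepG2 (cis-regulated reporter library, endogenous TFs) → compound 24 h → total RNA → oligo(dT) RT → reporter-specific PCR → FAM primer extension, HpaI cut → CE fluorescence. Fit bidirectional vs DMSO.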

Assay [7] deals with Signal transducer and activator of transcription 3 (Homo sapiens) (UniProt P40763). As to the kind of experiment: ATG_STAT3_CIS: Attagene CIS-FACTORIAL HepG2 Assay for human Signal Transducer and Activator of Transcription 3 (STAT3) (AID 2282963). To be noted: HepG2, Attagene cis-factorial STAT3 reporter transcription; actives raise or lower the signal. The method, boiled down: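 Values derive from bidirectional fits relative to DMSO of reporter mRNA levels, measured by RT-PCR with capillary electrophoresis, in HepG2 cells carrying transiently transfected cis-regulated reporter units and exposed 24 h.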

Assay [8] in a line: ATG_TA_CIS: Attagene CIS-FACTORIAL HepG2 Assay for human TA Basal Promoter (AID 2282964). Particulars: HepG2 Attagene CIS-factorial TA basal promoter reporter; actives raise or lower the signal. Summed up:
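HepG2 cells transiently transfected with multiplexed cis-promoter reporter units, dosed 24 h. Reporter mRNA measured by RT-PCR, 6-FAM labelling, HpaI digestion and capillary electrophoresis; bidirectional fit versus DMSO baseline, serving as background control.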

Assay [9] in a line: ATG_TCF_b_cat_CIS: Attagene CIS-FACTORIAL HepG2 Assay for human T-Cell-Factor with beta-catenin (TCF/b-cat) (AID 2282965). Particulars: HepG2 TCF/beta-catenin cis-reporter transcription, actives raise or lower the signal. Summed up: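 Cells of the HepG2 line carry transiently transfected reporter units whose promoters respond to endogenous factors. Twenty-four hours post-dosing, reporter mRNA induction is measured by fluorescent RT-PCR and capillary electrophoresis, with DMSO as baseline.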

A short description of assay [10]: ATG_TAL_CIS: Attagene CIS-FACTORIAL HepG2 Assay for human TAL Basal Promoter (AID 2282966).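 Also: background control endpoint measuring basal TAL promoter reporter mRNA not a specific factor.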 To be noted: HepG2 Attagene cis-factorial TAL promoter reporter; actives raise or lower the signal. The method, boiled down:
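RT-PCR plus capillary electrophoresis quantifies reporter mRNA induction in transiently transfected HepG2 cells after 24 h chemical treatment. DMSO serves as negative control and baseline for bidirectional fitting.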

The nature of assay [11]: ATG_VDRE_CIS: Attagene CIS-FACTORIAL HepG2 Assay for human Vitamin D Receptor Element (VDRE) (AID 2282968). Particulars: HepG2 VDRE cis-reporter transcription, actives raise or lower the signal. The method, boiled down:
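Cell-based multiplexed reporter format in human liver HepG2 cells, 24 h post-dose. Fluorescence from capillary electrophoresis of reporter cDNA gives the signal, with DMSO as negative control and baseline.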

For assay [12], the target named is Nuclear receptor subfamily 1 group I member 3 (Homo sapiens) (UniProt Q14994). In words: ATG_CAR_TRANS: Attagene TRANS-FACTORIAL HepG2 Assay for human Constitutive Androstane Receptor (CAR) (AID 2282969; active = hit-call score of the fitted dose curve at least 0.9, where 1 is the maximum;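 also: activators raise reporter mRNA above DMSO so AC50 marks induction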). Particulars: HepG2 Attagene TRANS-FACTORIAL CAR reporter. The method, boiled down:
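HepG2 cells transiently transfected with GAL4-UAS reporter units; TRANS format reads activity of exogenous chimeric NR-Gal4 protein. After 24 h dosing, reporter mRNA quantified by RT-PCR, 6-FAM labelling and capillary electrophoresis; gain of signal fitted against DMSO.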

In assay [13] the target is Estrogen receptor (Homo sapiens) (UniProt P03372). As to the kind of experiment: ATG_ERa_TRANS: Attagene TRANS-FACTORIAL HepG2 Assay for human Estrogen Receptor alpha (ERa) (AID 2282970; active = hit-call score of the fitted dose curve at least 0.9, where 1 is the maximum). Particulars: HepG2 Attagene TRANS ERa GAL4 reporter, mRNA. The method, boiled down: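 Cells: HepG2, transiently transfected. Construct: GAL4-UAS reporter units regulated by exogenous NR-Gal4 chimeras. Time: 24 h. Detection: reporter mRNA by RT-PCR, capillary electrophoresis, fluorescence. Baseline: DMSO, upward fitting.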

For assay [14], the target named is X-box-binding protein 1 (Homo sapiens) (UniProt P17861). As to the kind of experiment: ATG_Xbp1_CIS: Attagene CIS-FACTORIAL HepG2 Assay for human X-box Binding Protein 1 (XBP1) (AID 2282972). To be noted: HepG2 XBP1 cis-element reporter, Attagene multiplex; actives raise or lower the signal. Summed up: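 HepG2, transient MRTU transfection (cis-promoter driven), 24 h compound exposure. Total RNA → oligo(dT) RT → PCR → 6-FAM labeling → HpaI cut → CE. Bidirectional fit vs DMSO.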

Assay [15] in a line: ATG_M_19_TRANS: Attagene TRANS-FACTORIAL HepG2 Assay for M19 Transcription Factor (Internal Marker) (AID 2282974; active = hit-call score of the fitted dose curve at least 0.9, where 1 is the maximum). Particulars: HepG2 Attagene TRANS-FACTORIAL M19 internal marker reporter. The method, boiled down: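 Cells: human HepG2, transiently transfected with multiplexed reporter transcription units. Exposure: 24 h. Detection: RT-PCR of reporter mRNA with capillary electrophoresis. Analysis: gain-of-signal vs DMSO.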

Assay [16] deals with Transcription factor Sp1 (Homo sapiens) (UniProt P08047). In words: ATG_Sp1_CIS: Attagene CIS-FACTORIAL HepG2 Assay for human Specificity Protein 1 (Sp1) (AID 2282961). Particulars: HepG2 Sp1 cis-reporter transcription, actives raise or lower the signal. Summed up: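 Endogenous Sp1 activity was gauged in human liver HepG2 cells bearing transfected reporter units under a cis-regulating promoter. After 24 h dosing, reporter mRNA was quantified by RT-PCR with capillary electrophoresis, and activity fitted bidirectionally versus DMSO.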

Assay [17] is described as follows: ATG_TGFb_CIS: Attagene CIS-FACTORIAL HepG2 Assay for human Transforming Growth Factor (TGF) (AID 2282967). To be noted: HepG2 Attagene CIS TGFb reporter, mRNA transcription; actives raise or lower the signal. Summed up:
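HepG2 cells transiently transfected with cis-promoter-driven multiplexed reporter units; 24 h compound exposure. Reporter mRNA measured by RT-PCR, 6-FAM labeling, HpaI digestion and capillary electrophoresis; bidirectional fit versus DMSO baseline.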

Assay [18] concerns the target Steroid hormone receptor ERR1 (Homo sapiens) (UniProt P11474). In words: ATG_ERRa_TRANS: Attagene TRANS-FACTORIAL HepG2 Assay for human Estrogen-Related Receptor alpha (ERRa) (AID 2282971; active = hit-call score of the fitted dose curve at least 0.9, where 1 is the maximum). To be noted: HepG2 Attagene TRANS reporter, ERRa transactivation. Summed up: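 Reporter transcripts from ERRa-Gal4 chimera activity measured in transiently transfected human HepG2 cells 24 hours after dosing, using RT-PCR with 6-FAM primer extension, HpaI digestion and capillary electrophoresis; DMSO is baseline.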

The nature of assay [19]: ATG_GAL4_TRANS: Attagene TRANS-FACTORIAL HepG2 Assay for GAL4 (Internal Marker) (AID 2282976; active = hit-call score of the fitted dose curve at least 0.9, where 1 is the maximum). Particulars: HepG2 Attagene TRANS GAL4 internal marker reporter. The method, boiled down:
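In transfected human HepG2 liver cells dosed 24 h, GAL4 reporter mRNA serves as a baseline marker. Detection by RT-PCR with fluorescent capillary electrophoresis, activity fitted upward relative to DMSO.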

In assay [20] the target is Estrogen-related receptor gamma (Homo sapiens) (UniProt P62508). In words: ATG_ERRg_TRANS: Attagene TRANS-FACTORIAL HepG2 Assay for human Estrogen-Related Receptor gamma (ERRg) (AID 2282977; active = hit-call score of the fitted dose curve at least 0.9, where 1 is the maximum;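 also: hits increase reporter signal over DMSO so potencies reflect activators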). Particulars: HepG2 Attagene TRANS reporter, ERRg transactivation. Summed up:
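HepG2 cells transiently transfected with multiplexed GAL4-UAS reporter units and chimeric NR-Gal4 constructs were exposed to test chemicals for 24 h. Reporter mRNA was measured by RT-PCR, 6-FAM primer extension, HpaI digestion and capillary electrophoresis; gain-of-signal versus DMSO.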

Sequence of Signal transducer and activator of transcription 3 (Homo sapiens) (P40763 whole entry, looked up): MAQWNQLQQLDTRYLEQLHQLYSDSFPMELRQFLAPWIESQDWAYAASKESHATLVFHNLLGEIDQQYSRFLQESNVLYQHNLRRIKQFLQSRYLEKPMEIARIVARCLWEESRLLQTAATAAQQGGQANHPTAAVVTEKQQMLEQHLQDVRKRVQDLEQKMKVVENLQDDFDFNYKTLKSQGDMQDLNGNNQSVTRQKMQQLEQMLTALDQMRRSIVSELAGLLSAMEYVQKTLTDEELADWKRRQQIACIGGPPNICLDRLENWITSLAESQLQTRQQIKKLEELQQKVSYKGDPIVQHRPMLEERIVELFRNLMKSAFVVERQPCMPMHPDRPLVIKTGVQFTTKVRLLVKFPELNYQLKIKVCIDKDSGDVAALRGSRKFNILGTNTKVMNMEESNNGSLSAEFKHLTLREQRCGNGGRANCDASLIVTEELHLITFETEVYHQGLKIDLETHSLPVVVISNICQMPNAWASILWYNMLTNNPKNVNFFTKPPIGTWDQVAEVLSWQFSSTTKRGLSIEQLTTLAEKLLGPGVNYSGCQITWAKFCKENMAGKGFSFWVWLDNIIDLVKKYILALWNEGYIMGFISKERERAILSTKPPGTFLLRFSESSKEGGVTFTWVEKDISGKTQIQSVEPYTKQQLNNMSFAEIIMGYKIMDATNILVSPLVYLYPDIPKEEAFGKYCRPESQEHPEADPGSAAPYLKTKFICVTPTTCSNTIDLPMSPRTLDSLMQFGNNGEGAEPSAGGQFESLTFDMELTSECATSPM
Sequence of Paired box protein Pax-6 (Homo sapiens) (P26367 whole entry, looked up): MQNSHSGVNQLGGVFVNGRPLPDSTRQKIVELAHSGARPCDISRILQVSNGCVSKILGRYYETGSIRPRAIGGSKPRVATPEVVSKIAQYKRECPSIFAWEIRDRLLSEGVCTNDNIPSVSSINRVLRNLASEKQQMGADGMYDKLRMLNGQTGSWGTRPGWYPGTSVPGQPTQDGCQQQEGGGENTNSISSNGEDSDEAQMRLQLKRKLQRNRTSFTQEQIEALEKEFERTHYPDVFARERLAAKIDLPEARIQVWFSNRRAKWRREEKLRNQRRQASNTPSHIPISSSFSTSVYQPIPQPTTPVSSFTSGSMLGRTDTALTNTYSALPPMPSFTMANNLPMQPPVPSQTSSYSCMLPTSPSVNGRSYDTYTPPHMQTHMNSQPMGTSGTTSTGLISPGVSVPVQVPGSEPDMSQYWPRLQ
Sequence of Nuclear receptor subfamily 1 group I member 3 (Homo sapiens) (Q14994 whole entry, looked up, the tested form may be a part): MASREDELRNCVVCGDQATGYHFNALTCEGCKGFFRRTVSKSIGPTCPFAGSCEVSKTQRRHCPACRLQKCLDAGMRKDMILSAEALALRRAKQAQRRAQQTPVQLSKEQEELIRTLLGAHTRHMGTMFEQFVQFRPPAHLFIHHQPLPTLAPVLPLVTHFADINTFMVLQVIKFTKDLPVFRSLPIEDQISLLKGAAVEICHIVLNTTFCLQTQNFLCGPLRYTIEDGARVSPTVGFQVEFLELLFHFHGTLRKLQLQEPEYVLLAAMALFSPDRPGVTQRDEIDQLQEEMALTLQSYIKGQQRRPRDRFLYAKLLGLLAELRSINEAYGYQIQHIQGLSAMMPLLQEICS
Sequence of Transcription factor Sp1 (Homo sapiens) (P08047 whole entry, looked up): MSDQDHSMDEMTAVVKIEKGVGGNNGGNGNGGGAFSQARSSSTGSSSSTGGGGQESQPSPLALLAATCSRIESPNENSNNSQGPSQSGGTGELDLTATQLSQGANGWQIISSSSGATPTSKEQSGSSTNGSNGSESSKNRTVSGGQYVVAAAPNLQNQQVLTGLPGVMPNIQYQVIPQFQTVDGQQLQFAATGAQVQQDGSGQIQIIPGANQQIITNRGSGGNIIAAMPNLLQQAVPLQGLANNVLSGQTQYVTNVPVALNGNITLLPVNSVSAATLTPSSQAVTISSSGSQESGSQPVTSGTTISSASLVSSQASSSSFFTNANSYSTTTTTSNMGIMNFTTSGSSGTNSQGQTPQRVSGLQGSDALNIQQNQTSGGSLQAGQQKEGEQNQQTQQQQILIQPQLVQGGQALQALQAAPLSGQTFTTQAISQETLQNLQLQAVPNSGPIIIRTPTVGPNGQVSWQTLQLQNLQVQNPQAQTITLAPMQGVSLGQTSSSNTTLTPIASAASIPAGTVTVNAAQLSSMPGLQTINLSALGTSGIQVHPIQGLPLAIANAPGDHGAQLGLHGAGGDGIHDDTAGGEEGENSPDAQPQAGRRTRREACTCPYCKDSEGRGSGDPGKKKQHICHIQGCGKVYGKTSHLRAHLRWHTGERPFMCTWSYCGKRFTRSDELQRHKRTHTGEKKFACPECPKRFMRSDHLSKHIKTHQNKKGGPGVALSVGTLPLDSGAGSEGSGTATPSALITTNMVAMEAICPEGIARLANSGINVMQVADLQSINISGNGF
Sequence of Steroid hormone receptor ERR1 (Homo sapiens) (P11474 whole entry, looked up, the tested form may be a part): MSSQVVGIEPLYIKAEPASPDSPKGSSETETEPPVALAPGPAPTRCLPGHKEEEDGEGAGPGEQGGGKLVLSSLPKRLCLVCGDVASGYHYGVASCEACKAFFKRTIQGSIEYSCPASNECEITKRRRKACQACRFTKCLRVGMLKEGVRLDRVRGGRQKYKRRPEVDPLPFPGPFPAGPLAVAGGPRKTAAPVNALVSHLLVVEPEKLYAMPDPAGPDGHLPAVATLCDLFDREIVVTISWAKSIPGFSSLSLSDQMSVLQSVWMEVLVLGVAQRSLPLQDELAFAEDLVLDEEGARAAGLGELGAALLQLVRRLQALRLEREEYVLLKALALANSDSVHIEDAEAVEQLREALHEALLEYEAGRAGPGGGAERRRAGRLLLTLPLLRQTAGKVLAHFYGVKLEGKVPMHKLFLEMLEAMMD
Sequence of X-box-binding protein 1 (Homo sapiens) (P17861 whole entry, looked up): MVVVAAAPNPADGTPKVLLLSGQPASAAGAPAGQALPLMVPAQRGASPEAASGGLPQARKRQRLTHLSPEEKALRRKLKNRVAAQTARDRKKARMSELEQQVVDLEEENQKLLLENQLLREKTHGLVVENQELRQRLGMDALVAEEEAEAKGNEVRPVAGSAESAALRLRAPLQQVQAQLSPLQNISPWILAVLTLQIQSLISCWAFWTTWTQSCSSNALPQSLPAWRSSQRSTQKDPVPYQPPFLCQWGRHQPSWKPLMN
Sequence of Estrogen receptor (Homo sapiens) (P03372 whole entry, looked up, the tested form may be a part): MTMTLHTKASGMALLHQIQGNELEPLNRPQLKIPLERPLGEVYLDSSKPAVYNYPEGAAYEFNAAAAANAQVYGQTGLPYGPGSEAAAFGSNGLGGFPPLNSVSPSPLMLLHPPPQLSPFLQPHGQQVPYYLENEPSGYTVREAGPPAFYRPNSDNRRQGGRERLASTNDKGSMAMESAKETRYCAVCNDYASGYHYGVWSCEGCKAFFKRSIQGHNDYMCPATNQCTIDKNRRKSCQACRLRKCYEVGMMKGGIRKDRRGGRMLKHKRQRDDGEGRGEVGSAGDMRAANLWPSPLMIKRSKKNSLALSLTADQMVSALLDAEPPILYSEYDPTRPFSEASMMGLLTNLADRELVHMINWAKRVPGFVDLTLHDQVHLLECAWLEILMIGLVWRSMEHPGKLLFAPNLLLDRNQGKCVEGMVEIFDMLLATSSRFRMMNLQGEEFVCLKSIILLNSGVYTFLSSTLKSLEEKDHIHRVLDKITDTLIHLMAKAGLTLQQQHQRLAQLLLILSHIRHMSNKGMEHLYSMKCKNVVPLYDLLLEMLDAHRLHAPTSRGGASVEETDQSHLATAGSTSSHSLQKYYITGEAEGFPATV
Sequence of Estrogen-related receptor gamma (Homo sapiens) (P62508 whole entry, looked up, the tested form may be a part): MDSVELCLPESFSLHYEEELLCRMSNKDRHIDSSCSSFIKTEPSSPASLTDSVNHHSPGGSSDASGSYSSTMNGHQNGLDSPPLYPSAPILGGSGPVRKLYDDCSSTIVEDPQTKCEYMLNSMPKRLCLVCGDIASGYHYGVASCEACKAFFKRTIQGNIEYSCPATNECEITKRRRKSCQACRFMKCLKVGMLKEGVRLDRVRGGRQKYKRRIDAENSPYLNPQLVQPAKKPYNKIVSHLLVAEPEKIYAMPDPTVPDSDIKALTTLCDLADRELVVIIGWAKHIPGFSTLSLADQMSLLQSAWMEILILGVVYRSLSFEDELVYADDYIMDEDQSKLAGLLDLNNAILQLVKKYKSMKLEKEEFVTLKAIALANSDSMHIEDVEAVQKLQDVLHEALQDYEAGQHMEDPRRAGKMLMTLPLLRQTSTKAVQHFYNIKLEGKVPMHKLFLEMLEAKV

Turning to `CCCCC(CC)COC(=O)c1ccccc1` (centres undefined), the compound was called inactive in [1], in assay [3], in assay [4], in assay [5], in assay [6] and in assay [7]. Moreover, the compound was called inactive in assay [8], in [9], in [10], in assay [11], in [12] and in assay [14]. In [15], the compound was called inactive. Besides, the half-maximal activity concentration (AC50) in assay [2] is 27.6 µM (active); in assay [13] it was 34.6 µM (active).

For the compound `O=C1C=CC(=O)O1`, the call in assay [1], in assay [2], in [3], in assay [4], in assay [5] and in assay [16] was inactive. The result in assay [7], in assay [8], in [9], in [10], in [17] and in assay [11] was inactive. Moreover, the call in assay [14] was inactive.

On to `CCc1nccnc1C`, for which the compound was classed as inactive in [1], in assay [2], in assay [3], in assay [4], in [5] and in assay [16]. Also, the call in [7], in assay [8], in [9], in [10], in assay [17] and in [11] was inactive. In addition, the outcome in [18], in assay [14], in assay [15], in [19] and in assay [20] was inactive.

`CC(C)(C)C(=O)CCc1ccc(Cl)cc1`: the compound was called inactive in [1], in assay [3], in assay [4], in assay [5], in assay [16] and in assay [6]. In addition, the outcome in [9], in assay [10], in assay [12], in [18] and in [14] was inactive. Also, the AC50 in [2] is 9.79 µM (active); in [11], 41.2 µM (active); in [13], 17.7 µM (active).

Consider `CO[Si](OC)(OC)c1ccccc1`, for which the result in assay [1], in assay [2], in [3], in [4], in [5] and in assay [16] was inactive. Besides, the compound was classed as inactive in assay [7], in assay [8], in assay [9], in assay [10], in assay [11] and in [13]. Also, the call in assay [18], in assay [14] and in assay [15] was inactive.

As to `CCCCCCOC(=O)C(C)CC` (centres undefined), the call in assay [1], in [2], in assay [3], in assay [4], in assay [5] and in assay [6] was inactive. Moreover, the outcome in assay [7], in assay [8], in [9], in assay [10], in [17] and in assay [12] was inactive. Besides, the compound was called inactive in assay [13], in assay [18], in assay [14], in assay [15], in [19] and in assay [20].

For the compound `[Cl][Nd]([Cl])[Cl]`, the call in [1], in [2], in assay [3], in assay [4], in assay [5] and in assay [6] was inactive. Further, the call in [7], in assay [10], in assay [17], in assay [11], in assay [18] and in assay [14] was inactive. For the same compound, in assay [15], the compound was called inactive.

As for `CC1(C)O[C@@H]2C[C@H]3[C@@H]4C[C@H](F)C5=CC(=O)CC[C@]5(C)[C@H]4[C@@H](O)C[C@]3(C)[C@]2(C(=O)CO)O1`, the call in assay [1], in [3], in assay [4], in assay [5], in [6] and in assay [7] was inactive. The compound was called inactive in assay [8], in [9], in assay [10], in assay [17], in [11] and in assay [13]. For the same compound, the compound was classed as inactive in assay [14]. In addition, the AC50 in [2] is 22.8 µM (active).
